Data taken from the supplement of paper PMC10849652.
About 7,900 targets were measured; listed, in parts, are those with a hit and a random draw of the rest. About 0.6% of all pairs of compound and target were hits. Unmarked numbers belong to inactive results.

What was measured:
Assay in all cases: log2 fold change, soluble protein after heating vs DMSO (PISA); higher = thermal stabilisation; K562 cells, 10 uM, 30 min; active = over 0.2 and 3.5 SD of the protein, either way, in both replicates (recomputed)
[1] = compound: CC1=C(C=C(C=C1)NC(=O)C2=CC(=CC=C2)C(C)(C)C#N)NC3=CC4=C(C=C3)N=CN(C4=O)C
Procedure, shortened: (§1)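 Quantification of soluble protein used TMTpro 16plex LC-MS/MS, with channel sums equalised. Samples were the supernatant after 21,000xg for 90 min of pooled aliquots from K562 cells (2×10^6 cells/mL) treated with 10 μM compound for 30 min, heated for 3 min over 48°C-58°C, and extracted in PBS with 0.5% NP-40 at 4°C. Values, from duplicates, describe thermal stability against control samples on a log2 fold-change scale.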

[2] = compound: CC1=C(C=C(C=C1)NC(=O)C2=CC(=CC=C2)N(C)C)NC(=O)C3=CC=C(C=C3)O
Procedure, shortened: as §1

[3] = compound: CC1=CC=C(C=C1)SC2=C3C=C(SC3=CN=C2)C(=O)N
Procedure, shortened: as §1

[4] = compound: CC1=NC(=CC=C1)C2=C(N=C(N2)C(C)(C)C)C3=CC4=NC=CN=C4C=C3
Procedure, shortened: as §1

[5] = compound: CCCCN(Cc1ccc(C(=O)NO)cc1)C(=O)Nc1ccccc1 [Nexturastat A]
Procedure, shortened: as §1

[6] = compound: CCCS(=O)(=O)Nc1ccc(F)c(C(=O)c2c[nH]c3ncc(-c4ccc(Cl)cc4)cc23)c1F [vemurafenib]
Procedure, shortened: as §1

[7] = compound: CCCS(=O)(=O)Nc1ccc(F)c(C(=O)c2c[nH]c3ncc(Cl)cc23)c1F
Procedure, shortened: as §1

[8] = compound: CCCc1cc(C)[nH]c(=O)c1CNC(=O)c1cc(-c2ccnc(N3CCN(C)CC3)c2)cc2c1cnn2C(C)C
Procedure, shortened: as §1

[9] = compound: CCN(CC)Cc1ccc2cc(COC(=O)Nc3ccc(C(=O)NO)cc3)ccc2c1 [givinostat]
Procedure, shortened: as §1

[10] = compound: CCN(CCCOc1ccc2c(Nc3cc(CC(=O)Nc4cccc(F)c4)[nH]n3)ncnc2c1)CCOP(=O)(O)O [barasertib]
Procedure, shortened: as §1

[11] = compound: CC[C@@H]1C(=O)N(C)c2cnc(Nc3ccc(C(=O)NC4CCN(C)CC4)cc3OC)nc2N1C1CCCC1
Procedure, shortened: as §1

[12] = compound: CC[C@@H]1C(=O)N(C)c2cnc(Nc3ccc(C(=O)N[C@H]4CC[C@H](N5CCN(CC6CC6)CC5)CC4)cc3OC)nc2N1C(C)C [volasertib]
Procedure, shortened: as §1

[13] = compound: CC[C@H](C)N1C=C(C2=C(C=C(C=C21)C3=CN=C(C=C3)N4CCNCC4)C(=O)NCC5=C(C=C(NC5=O)C)C)C
Procedure, shortened: as §1

[14] = compound: CC[C@H](C)[C@@H](C(=O)N[C@@H]([C@@H](C)O)C(=O)N[C@@H](CC(C)C)C(=O)[C@]1(CO1)C)NC(=O)[C@H]([C@@H](C)CC)N(C)C(=O)C [epoxomicin]
Procedure, shortened: as §1

[15] = compound: CCn1c(C(=O)N(C2CC2)C2CC2)cc2c3c(ncn3C)c(Nc3cc(C)n(C)n3)nc21
Procedure, shortened: as §1

[16] = compound: CN(C)CC(=O)Nc1ccc2[nH]c(=O)c3ccccc3c2c1
Procedure, shortened: as §1

[17] = compound: CN(CCOC1=CC=C(C=C1)C[C@H]2C(=O)NC(=O)S2)C3=CC=CC=N3 (racemic) [rosiglitazone]
Procedure, shortened: as §1

[18] = compound: CN1C2=C(C3=C1C(=O)N(N=C3)CC4=CC(=CC=C4)N)SC(=C2)S(=O)C
Procedure, shortened: as §1

[19] = compound: CCn1cc(-c2ccnc3[nH]c(-c4cccc(CN(C)C)c4)cc23)c(-c2ccc(NC(=O)N(C)C)cc2)n1
Procedure, shortened: as §1

[20] = compound: CN1CCC(CNc2ccc3ncc(-c4cccc(OC(F)(F)F)c4)n3n2)CC1
Procedure, shortened: as §1

UniProt Q53R41, sequence (Q53R41 whole entry, looked up): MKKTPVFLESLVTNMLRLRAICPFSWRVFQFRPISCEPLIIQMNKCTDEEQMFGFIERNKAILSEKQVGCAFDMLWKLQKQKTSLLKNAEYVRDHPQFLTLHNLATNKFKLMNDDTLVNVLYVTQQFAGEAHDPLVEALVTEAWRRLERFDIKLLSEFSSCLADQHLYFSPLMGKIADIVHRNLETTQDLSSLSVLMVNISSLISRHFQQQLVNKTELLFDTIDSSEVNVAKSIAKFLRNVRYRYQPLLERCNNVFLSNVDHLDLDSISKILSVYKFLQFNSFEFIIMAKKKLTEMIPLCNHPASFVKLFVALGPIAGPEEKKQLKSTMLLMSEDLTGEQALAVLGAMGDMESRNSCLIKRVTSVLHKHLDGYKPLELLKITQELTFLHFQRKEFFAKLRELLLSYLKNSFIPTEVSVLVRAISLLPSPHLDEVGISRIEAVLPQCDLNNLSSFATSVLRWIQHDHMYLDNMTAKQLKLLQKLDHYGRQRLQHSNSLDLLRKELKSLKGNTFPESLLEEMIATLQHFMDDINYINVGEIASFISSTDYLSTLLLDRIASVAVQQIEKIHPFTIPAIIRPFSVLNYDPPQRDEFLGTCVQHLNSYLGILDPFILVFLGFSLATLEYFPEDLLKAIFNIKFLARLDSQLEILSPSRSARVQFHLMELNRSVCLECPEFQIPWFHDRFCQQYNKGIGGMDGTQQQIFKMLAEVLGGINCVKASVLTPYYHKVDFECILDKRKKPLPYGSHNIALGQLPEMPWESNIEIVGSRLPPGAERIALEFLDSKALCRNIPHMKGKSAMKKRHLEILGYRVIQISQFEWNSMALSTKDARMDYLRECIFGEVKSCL
UniProt Q9UJY4, sequence (Q9UJY4 whole entry, looked up): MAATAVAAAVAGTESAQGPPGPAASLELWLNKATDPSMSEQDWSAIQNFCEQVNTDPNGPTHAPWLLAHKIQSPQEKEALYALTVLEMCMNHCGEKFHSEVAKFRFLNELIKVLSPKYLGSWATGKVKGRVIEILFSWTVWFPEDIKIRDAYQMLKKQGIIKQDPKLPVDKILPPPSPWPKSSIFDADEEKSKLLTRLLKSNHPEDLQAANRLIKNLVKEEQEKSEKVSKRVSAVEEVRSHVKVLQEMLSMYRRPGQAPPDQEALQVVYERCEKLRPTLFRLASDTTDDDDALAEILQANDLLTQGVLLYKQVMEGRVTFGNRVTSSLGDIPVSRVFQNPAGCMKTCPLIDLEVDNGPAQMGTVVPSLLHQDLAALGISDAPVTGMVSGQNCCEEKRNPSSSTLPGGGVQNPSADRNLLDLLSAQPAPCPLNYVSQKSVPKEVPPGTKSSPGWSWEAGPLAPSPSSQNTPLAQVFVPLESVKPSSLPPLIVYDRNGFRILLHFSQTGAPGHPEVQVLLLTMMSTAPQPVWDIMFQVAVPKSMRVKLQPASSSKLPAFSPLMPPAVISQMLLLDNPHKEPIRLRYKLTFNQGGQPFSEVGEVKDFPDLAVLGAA
UniProt Q49A26, sequence (Q49A26 whole entry, looked up): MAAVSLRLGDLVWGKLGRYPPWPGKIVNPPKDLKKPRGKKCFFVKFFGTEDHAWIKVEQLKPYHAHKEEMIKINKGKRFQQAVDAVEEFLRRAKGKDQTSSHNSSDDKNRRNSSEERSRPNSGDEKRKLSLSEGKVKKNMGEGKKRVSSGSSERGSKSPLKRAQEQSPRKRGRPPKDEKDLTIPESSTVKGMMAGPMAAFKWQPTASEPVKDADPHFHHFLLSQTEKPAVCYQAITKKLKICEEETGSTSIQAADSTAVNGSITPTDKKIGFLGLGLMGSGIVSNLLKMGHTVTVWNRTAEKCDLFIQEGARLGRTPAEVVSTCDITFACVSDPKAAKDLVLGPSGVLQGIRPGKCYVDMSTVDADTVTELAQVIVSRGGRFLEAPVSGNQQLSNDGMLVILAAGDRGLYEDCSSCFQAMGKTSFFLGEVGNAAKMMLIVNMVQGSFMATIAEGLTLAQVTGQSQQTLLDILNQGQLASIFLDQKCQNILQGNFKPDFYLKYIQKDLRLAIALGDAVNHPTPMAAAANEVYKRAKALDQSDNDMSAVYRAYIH
UniProt Q8IVV7, sequence (Q8IVV7 whole entry, looked up): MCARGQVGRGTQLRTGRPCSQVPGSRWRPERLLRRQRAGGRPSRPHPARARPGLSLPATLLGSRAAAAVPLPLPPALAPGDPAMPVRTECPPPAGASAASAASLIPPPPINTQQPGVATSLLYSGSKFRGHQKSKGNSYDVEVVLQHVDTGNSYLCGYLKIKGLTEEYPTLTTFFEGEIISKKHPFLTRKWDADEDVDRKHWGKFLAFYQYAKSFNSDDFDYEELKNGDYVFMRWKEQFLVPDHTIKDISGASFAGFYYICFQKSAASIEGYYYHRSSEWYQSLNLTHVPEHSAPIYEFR
UniProt Q9BYC5, sequence (Q9BYC5 whole entry, looked up): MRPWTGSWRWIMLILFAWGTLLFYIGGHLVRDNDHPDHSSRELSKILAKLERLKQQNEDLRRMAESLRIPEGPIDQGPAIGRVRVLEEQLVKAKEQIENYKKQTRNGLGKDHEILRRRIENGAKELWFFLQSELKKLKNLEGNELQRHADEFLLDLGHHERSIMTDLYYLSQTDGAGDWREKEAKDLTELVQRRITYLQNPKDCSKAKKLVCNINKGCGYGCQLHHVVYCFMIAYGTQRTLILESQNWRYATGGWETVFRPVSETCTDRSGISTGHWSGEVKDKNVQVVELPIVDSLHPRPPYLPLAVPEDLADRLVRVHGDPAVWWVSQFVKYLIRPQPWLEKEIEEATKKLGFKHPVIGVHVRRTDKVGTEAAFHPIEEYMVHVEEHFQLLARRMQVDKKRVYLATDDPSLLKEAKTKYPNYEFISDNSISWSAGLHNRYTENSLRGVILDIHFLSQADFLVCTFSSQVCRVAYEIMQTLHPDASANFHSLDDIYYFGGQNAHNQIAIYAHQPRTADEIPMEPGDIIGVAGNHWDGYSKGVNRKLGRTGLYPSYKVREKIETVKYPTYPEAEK
UniProt O43824, sequence (O43824 whole entry, looked up): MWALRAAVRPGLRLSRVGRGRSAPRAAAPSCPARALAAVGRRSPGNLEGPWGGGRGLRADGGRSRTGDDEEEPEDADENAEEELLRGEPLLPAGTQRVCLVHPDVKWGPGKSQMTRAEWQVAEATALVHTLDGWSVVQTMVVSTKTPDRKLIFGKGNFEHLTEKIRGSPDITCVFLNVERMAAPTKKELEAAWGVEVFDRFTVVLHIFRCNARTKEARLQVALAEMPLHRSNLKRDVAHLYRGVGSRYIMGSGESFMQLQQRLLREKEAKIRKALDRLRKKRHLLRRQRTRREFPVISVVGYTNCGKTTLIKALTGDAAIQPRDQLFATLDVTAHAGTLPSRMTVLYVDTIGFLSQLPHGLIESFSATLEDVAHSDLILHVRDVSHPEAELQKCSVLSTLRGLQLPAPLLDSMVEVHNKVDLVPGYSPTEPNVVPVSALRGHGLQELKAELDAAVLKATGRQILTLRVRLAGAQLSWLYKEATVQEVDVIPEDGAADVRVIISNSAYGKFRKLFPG
UniProt Q04446, sequence (Q04446 whole entry, looked up): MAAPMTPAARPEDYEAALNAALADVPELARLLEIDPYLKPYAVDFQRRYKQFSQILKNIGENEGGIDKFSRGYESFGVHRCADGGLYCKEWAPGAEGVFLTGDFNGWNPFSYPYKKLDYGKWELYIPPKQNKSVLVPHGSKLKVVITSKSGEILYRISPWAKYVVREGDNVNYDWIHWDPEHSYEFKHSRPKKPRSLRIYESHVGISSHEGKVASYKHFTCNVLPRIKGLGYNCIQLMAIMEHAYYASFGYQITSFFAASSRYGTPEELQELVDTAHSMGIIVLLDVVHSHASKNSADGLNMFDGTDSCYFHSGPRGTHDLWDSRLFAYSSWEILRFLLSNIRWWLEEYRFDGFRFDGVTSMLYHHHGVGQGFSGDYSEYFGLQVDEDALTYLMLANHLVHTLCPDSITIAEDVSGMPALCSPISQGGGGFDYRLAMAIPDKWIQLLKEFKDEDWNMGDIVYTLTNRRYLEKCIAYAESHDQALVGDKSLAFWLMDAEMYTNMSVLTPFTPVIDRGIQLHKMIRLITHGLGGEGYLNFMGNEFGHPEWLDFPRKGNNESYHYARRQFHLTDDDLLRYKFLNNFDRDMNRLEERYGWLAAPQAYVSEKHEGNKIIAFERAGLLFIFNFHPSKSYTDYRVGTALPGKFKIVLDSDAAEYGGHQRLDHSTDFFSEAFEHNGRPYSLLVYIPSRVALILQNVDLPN
UniProt P21695, sequence (P21695 whole entry, looked up): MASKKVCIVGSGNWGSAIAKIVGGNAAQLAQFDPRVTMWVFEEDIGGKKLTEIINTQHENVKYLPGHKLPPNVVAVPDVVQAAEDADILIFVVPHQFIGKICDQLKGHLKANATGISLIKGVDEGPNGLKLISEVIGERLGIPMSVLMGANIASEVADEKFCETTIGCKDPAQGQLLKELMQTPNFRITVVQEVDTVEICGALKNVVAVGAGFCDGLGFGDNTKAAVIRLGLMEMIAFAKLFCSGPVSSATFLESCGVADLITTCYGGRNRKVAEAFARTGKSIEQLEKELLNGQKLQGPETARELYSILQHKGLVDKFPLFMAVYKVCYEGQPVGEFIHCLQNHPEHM
UniProt P01344, sequence (P01344 whole entry, looked up): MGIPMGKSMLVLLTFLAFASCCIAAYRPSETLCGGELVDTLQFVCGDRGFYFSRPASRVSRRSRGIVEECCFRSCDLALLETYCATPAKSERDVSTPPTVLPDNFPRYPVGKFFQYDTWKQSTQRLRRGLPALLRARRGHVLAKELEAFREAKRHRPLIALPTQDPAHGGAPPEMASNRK
UniProt Q9Y324, sequence (Q9Y324 whole entry, looked up): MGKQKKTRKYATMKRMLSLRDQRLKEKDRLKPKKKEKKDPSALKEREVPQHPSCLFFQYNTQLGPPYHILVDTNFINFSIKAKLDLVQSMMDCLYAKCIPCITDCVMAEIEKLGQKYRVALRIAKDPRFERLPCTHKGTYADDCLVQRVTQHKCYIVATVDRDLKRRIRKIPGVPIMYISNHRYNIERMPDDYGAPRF

Row | Target | log2 fold change [1] | log2 fold change [2] | log2 fold change [3] | log2 fold change [4] | log2 fold change [5] | log2 fold change [6] | log2 fold change [7] | log2 fold change [8] | log2 fold change [9] | log2 fold change [10] | log2 fold change [11] | log2 fold change [12] | log2 fold change [13] | log2 fold change [14] | log2 fold change [15] | log2 fold change [16] | log2 fold change [17] | log2 fold change [18] | log2 fold change [19] | log2 fold change [20]
1 | GGA2 (UniProt Q9UJY4) | -0.015 | 0.033 | -0.047 | 0.06 | 0.582 (active) | 0.053 | 0.017 | -0.059 | -0.03 | 0.051 | 0.022 | 0.059 | 0.038 | -0.033 | 0.005 | -0.021 | 0.083 | -0.02 | – | –
2 | GLYR1 (UniProt Q49A26) | 0.039 | 0.032 | -0.125 | -0.06 | 0.375 (active) | 0.054 | 0.009 | 0.085 | 0.091 | 0.136 | 0.099 | 0.054 | 0.026 | -0.074 | -0.047 | -0.038 | -0.292 | -0.019 | 0.026 | 0.041
3 | HDAC7 isoform 5 (UniProt Q8WUI4) | -0.01 | 0.028 | -0.043 | -0.002 | 0.108 | 0 | -0.009 | -0.014 | – | 0 | 0.051 | 0.01 | 0.007 | 0.016 | -0.031 | 0.059 | 0.011 | -0.053 | -0.058 | -0.123
4 | FIBP (UniProt O43427) | 0.046 | -0.009 | 0.001 | 0 | -0.009 | 0.03 | 0.089 | 0 | -0.009 | -0.071 | 0.164 | -0.093 | – | -0.023 | -0.026 | -0.043 | -0.012 | -0.072 | -0.023 | -0.229
5 | GAB2 (UniProt Q9UQC2) | -0.053 | -0.21 | 0.022 | 0.077 | 0.075 | -0.071 | -0.349 | 0.099 | 0.101 | – | -0.203 | -0.009 | – | 0.065 | -0.085 | -0.016 | – | 0.002 | 0.034 | -0.458
6 | FUT8 (UniProt Q9BYC5) | -0.05 | -0.047 | – | 0.037 | 0.064 | -0.417 | – | 0.048 | -0.048 | -0.014 | -0.327 (active) | – | -0.042 | 0.002 | 0.08 | 0.175 | -0.001 | -0.04 | 0.06 | -0.057
7 | IGF2 isoform 3 (UniProt P01344) | – | – | – | 0.136 | – | 0.073 | – | – | -0.148 | – | – | – | – | – | -0.395 | -0.218 | – | 0.135 | – | –
8 | GPNMB (UniProt Q14956) | – | – | – | – | 1.64 (active) | – | – | – | 0.671 | – | 0.206 | – | – | -0.191 | 0.149 | – | – | – | – | –
9 | GID4 (UniProt Q8IVV7) | 0.028 | 0.003 | -0.07 | – | 0.058 | -0.181 | -0.271 (active) | -0.035 | -0.03 | -0.1 | 0.082 | 0.037 | 0.044 | -0.019 | 0.08 | -0.21 | 0.003 | -0.093 | 0.116 | -0.006
10 | GPD1 (UniProt P21695) | 0.011 | -0.046 | 0.021 | – | 0.653 (active) | 0.02 | -0.042 | -0.34 | 0.514 | 0.062 | – | -0.161 | 0 | -0.205 | -0.23 | -0.045 | 0.027 | -0.126 | -0.011 | -0.183
11 | GBE1 (UniProt Q04446) | – | 0.08 | 0.128 | 0.014 | 0 | 0.162 | 0.065 | 0.005 | 0.038 | 0.109 | 0.042 | -0.61 (active) | – | 0.168 | 0.016 | 0.058 | -0.128 | 0.071 | – | –
12 | FGG (UniProt P02679) | – | 0.067 | -0.093 | – | – | – | -0.214 | – | – | – | – | -0.042 | – | – | – | – | – | – | 0.035 | 0.137
13 | FCF1 (UniProt Q9Y324) | 0.017 | -0.011 | -0.114 | -0.187 | 0.271 | -0.139 | -0.167 | 0.324 | – | – | 0.095 | 0.108 | – | -0.003 | – | -0.041 | – | 0.107 | 0.134 | 0.219
14 | HNRNPK isoform 3 (UniProt P61978) | -0.015 | 0.027 | – | 0.066 | 0.085 | -0.066 | – | -0.067 | 0.062 | -0.136 | 0.121 | – | -0.062 | -0.035 | 0.034 | 0.012 | -0.035 | -0.057 | 0.032 | 0.076
15 | HNRNPUL1 (UniProt M0R247) | -0.059 | – | -0.148 | -0.075 | – | – | -0.15 | – | 0.001 | – | -0.072 | 0.16 | -0.101 | – | 0.121 | – | – | 0.21 | – | –
16 | FMR1 (UniProt Q06787) | -0.023 | 0.036 | -0.066 | -0.163 | – | – | -0.094 | -0.068 | -0.203 | – | -0.068 | -0.173 | – | – | 0.178 | – | – | – | 0.088 | 0.279
17 | FASTKD1 (UniProt Q53R41) | -0.066 | -0.138 | – | 0.017 | 0.013 | 0.065 | – | – | 0.156 | 0.096 | -0.023 | – | -0.088 | 0.155 | -0.151 | 0.064 | 0.014 | 0.072 | 0.051 | -0.188
18 | H3-3A (UniProt P84243) | -0.205 | – | 0.078 | – | – | 0.149 | 0.102 | 0.118 | 0.267 | 0.101 | -0.083 | -0.239 | 0.147 | – | -0.123 | -0.083 | 0.076 | 0.045 | – | –
19 | GTPBP6 (UniProt O43824) | 0.038 | 0.014 | – | -0.042 | -0.037 | 0.015 | – | 0.006 | -0.062 | -0.015 | -0.07 | – | -0.041 | 0.026 | 0.025 | 0.034 | 0.299 | -0.13 | -0.079 | -0.007
